# Tested on: PPARa:RXRa (NR concentration 270 nM, RXRa partner concentration 90 nM)
# Experiment: PBM binding z-score (relative to random genomic background probes); higher = stronger binding; sequences stand for … in GC…GCGATTGACAGCGTAGAATGAAGG
# Method: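 Protein-binding microarray (Agilent 4x180K custom design, double-stranded 60-nt probes: 5' GC cap, 34-nt variable region, 24-nt constant primer region; full probe sequence given). Purified or IVT nuclear receptor:RXRα heterodimers (3:1 NR:RXRα, mostly 270:90 nM) or homodimers were incubated for 1 h in PBS with 2% milk and no ligand, then detected with Alexa488 antibodies. Fluorescence from o1-orientation probes (~5 replicates averaged) was converted to z-scores against 500 random hg19 background probes. Variable regions are seed direct-repeat (DR0–DR5) sites, all their single-nucleotide variants and half-site ablations.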
row,Sequence,PBM binding z-score
1,TCTGCTAGGTCAACGATGGTCAGTTAATCTGCTA,3.04
2,ATCGAAAGGTCGAAGGTGCGTATACCCACCCGAA,4.12
3,ATATGTAGTTTATCGGGTCATTCAGTTTGCGCAT,3.2
4,CAAAATAGGTCAAAGGTCAAAGTCGAGCCAACCA,7.93
5,CCTACTGGGCCTAAGGTCATTGATTCCAATGCTC,4.53
6,TAGCCTAGGTCATGCGGGACAGTATAGTGTCGGC,3.53
7,CCAGACAGGTGAGAAGGTAACTCAGCCTCGATTA,0.833
8,CCTACTGGGCCAAAGGTGATTGATTCCAATGCTC,4.5
9,ATATGTAGGTTAGGGTCAGTCAGAAAGTAGGGAA,4.61
10,AGAATGAGGTCACCAAAGATCAGGGAAACGCTTG,6.33
11,CCAACTAGGTCAAAGGACAGTGAAAGGCGACGTA,5.08
12,ATCGAAAGGTCTAAGGTGAGTATACCCACCCGAA,1.52
13,ATCGAAAGGTCCACGAGGTGAGTATACACCGTTT,0.734
14,ACTAGTTGGTCAGCTGAGGTCACACCCAATTCGG,3.46
15,TGTCAATGTTCAAAGGTAACGTAAGTATCCACAC,1.3
16,CAAACTAGGTCACTAAAGGTCAAAGTCGAATGAC,6.51
17,CGTCCAAGGTCAGCGGGTCAGTGAAAGCGACGTG,4.79
18,CCGAGGAGGTTACGAGGGGGCATTCAGTGCGAAT,4.29
19,GATACAGGGTCGGCTAGAGGCCAGAGTATGGAAA,1.36
20,ATATGTAGGTTAACTGGGGTCATTCAGACTAGGC,5.96

row,Sequence,PBM binding z-score
1,CCTACTGGGCCGTTCAGAGGTCATTGATCATATG,3.56
2,GCTTAAGGGTCAAAGGTTATAGCATGAATAGAAT,7.18
3,ATCTCTAGGTTAAGATAGTTCAGTGAATGCAAAT,1.77
4,AGAATGAGGTTACCAAAGGTCAGGGAAACGCTTG,5.55
5,CAAACAAGGTCACCGGAAGGTCAAAGTCCGCATG,6.58
6,CCTTACGGGTCAAGGTTATAGCCCGGGTGGTACG,4.97
7,CCTAGTTGGTCAAGGTCACACCCGCTATAGGTAC,3.85
8,CGTTCAAGGTCAAAGGTCAGTGAAGAGATGACGG,7.05
9,TCTCGGAGGACACAAAGGTCAGAGCTTTCCAGAG,3.86
10,CGAACTAGGTCATTGACAGGACAGTGGATAGTAA,4.75
11,TTACCAAGGTGAAAGGTCGTTGCTGCACGCCTTG,5.33
12,GGAACGAGGGCATTCGAGTTCATAGCATGGCGAT,2.7
13,CTACCAAGGTCAACAAGGTCGTTGATTACTATTC,6.16
14,GATACAGGGTCAAGGTCAGAGTACGCGTATTGAT,5.88
15,TAGCCTAGGTCATGGGCCAGTGTACCACGCGAAC,4.38
16,AGTCAAACTTCAGGACGAGGTAACGTAAAGCACG,0.0838
17,CGAACAAGGTCACCAGGACAGTGAAGAGGTTGGA,6.12
18,TAGCCTAGTTCATGCGGGCCAGTATAGTGTCGGC,0.278
19,ACGCGGAGGACAAAGGTCAGAGCTACGCCAGTGA,4.75
20,CTATGTAGGTTAGGGGGGTCATTCAGTTTGAAAG,5.95
